Screening results from PubChem.
Hits are enriched below; roughly 2.9% of the tested compounds scored in any of these assays.
EPAC1 agonist – human EPAC1 agonism, validation; EPAC1 Rap1b BODIPY-GDP exchange, fluorescence; Potency, µM, without a hit: max response, positive = active, most hits filed as activators; 16,000 compounds, 1% hits; also: nearly all actives have a fitted effect of over 70% in size
Target sequence (O95398 whole entry, looked up): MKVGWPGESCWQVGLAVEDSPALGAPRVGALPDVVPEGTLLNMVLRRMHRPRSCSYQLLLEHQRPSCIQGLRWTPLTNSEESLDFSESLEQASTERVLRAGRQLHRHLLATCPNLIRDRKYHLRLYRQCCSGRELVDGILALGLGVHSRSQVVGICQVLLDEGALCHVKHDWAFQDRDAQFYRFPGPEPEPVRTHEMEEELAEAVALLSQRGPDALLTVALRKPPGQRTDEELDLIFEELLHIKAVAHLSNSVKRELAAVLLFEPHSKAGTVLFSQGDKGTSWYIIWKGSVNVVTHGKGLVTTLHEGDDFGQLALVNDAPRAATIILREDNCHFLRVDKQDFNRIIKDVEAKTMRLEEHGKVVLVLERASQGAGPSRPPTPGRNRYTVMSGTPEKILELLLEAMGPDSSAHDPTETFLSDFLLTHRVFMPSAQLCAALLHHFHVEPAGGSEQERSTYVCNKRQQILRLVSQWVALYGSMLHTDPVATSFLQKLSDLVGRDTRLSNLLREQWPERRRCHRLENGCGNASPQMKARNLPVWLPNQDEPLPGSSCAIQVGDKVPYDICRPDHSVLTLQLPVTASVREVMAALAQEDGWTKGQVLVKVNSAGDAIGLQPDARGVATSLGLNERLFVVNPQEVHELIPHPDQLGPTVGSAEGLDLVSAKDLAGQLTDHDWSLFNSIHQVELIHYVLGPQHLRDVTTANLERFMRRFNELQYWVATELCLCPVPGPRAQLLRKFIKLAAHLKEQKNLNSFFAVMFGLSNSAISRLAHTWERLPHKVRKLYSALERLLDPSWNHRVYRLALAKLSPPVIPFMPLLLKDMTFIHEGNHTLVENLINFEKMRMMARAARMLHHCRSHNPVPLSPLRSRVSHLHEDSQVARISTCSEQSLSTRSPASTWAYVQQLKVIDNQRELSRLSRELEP
EPAC2 ant val – human EPAC2 antagonism, validation | Q8WZA2 | EPAC2 Rap1B BODIPY-GDP exchange, fluorescence | Potency, µM (titrated, usually from 112 µM), without a hit: at the highest dose activity, negative = inhibition, actives largely listed as inhibitors | 16,000 compounds, 1.7% hits | AID 1645886;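 also: 100% = activation by cAMP agonist control; nearly all actives have a fitted effect of over 40% in size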
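Fluorescent exchange read-out: 100 nM EPAC2 with 250 nM RAP1B–BODIPY-GDP and 50 uM GDP; BODIPY-GDP release lowers fluorescence. Read at 480/540 nm every 5 min for 30 min at room temperature; normalized to 6.5 mM cAMP.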
* = called active by the depositor; i = inactive; ? = inconclusive; . = no result shown; ! = not active in a repeat; [ ] = another dose, or the depositor's remark. Calls follow the shape of the dose curve; as a rule, active = well fitted curve in the direction sought with a large enough effect; inconclusive = small, poorly fitted or top-dose-only effect, or another doubt; inactive = no such curve, though single readings can be large; an effect the other way counts as inactive or inconclusive. Unless noted, % is scaled to controls: 0 for no effect and ±100 for the full control effect; potency is read from the fitted curve at half-maximal effect.

SMILES	EPAC1 agonist	EPAC2 ant val
CCCCCCOc1ccccc1C(N)=O	-10%	?
CC(C)C[C@@H]1NC(=O)[C@H](CCCN)NC(=O)[C@H](C(C)C)NC(=O)[C@@H]2CCCN2C(=O)[C@@H](Cc2ccccc2)NC(=O)[C@H](CC(C)C)NC(=O)[C@H](CCCN)NC(=O)[C@H](C(C)C)NC(=O)[C@@H]2CCCN2C(=O)[C@@H](Cc2ccccc2)NC1=O	-38%	?
Clc1ccccc1-c1nccc(-n2ccnc2)n1	18%	-21%
C#CCN(Cc1nc(N2CCOCC2)c2ccc(Cl)cc2n1)Cc1ccco1	5%	50µM*
CO[C@H]1[C@H](NC(=O)c2ccsc2)c2ccccc2C12CCN(Cc1cc3ccccc3o1)CC2	29%	-10%
COC(=O)c1ccc(C(=O)NCC2Cc3cc(F)cc(-c4cncnc4)c3O2)cc1 (stereo unspecified)	14%	2.5µM*
CC(=O)N1CCC[C@H]1C(=O)NCC1Cc2cc(-c3cccc(OC(F)(F)F)c3)ccc2O1 (stereo partly specified)	4%	71µM*
C[C@H](CSC(=O)c1ccccc1)C(=O)N1C[C@@H](Sc2ccccc2)C[C@H]1C(=O)O	-21%	5%
CCC[C@@]1(CCc2ccccc2)CC(O)=C([C@H](CC)c2cccc(NS(=O)(=O)c3ccc(C(F)(F)F)cn3)c2)C(=O)O1	23%	.
CN1CCN(c2ncc3nc(-c4cccs4)c(=O)n(CCc4ccccc4)c3n2)CC1	112µM*	46%
O=C(O)C1=CC(=C(c2ccc(O)c(C(=O)O)c2)c2ccc(O)c(C(=O)O)c2)C=CC1=O	?	40µM*!
COC(=O)c1cc(CNC(=O)c2ccc3ncccc3c2)cc(NC(=O)c2ccccc2Cl)c1	-18%	-10%
Cc1ncsc1CCC(=O)N1CCCC(c2nc(-c3ccncc3)ncc2-c2ccccc2)C1 (stereo unspecified)	-3%	-18%
COc1cccc(OC)c1OCCNC[C@@H]1COc2ccccc2O1	-16%	-28%
COc1ccc(/C=C/C(=O)c2cc(O)ccc2O)cc1	9%	?
CCC1CN(CCNC(=O)c2cn3cc(C)ccc3n2)Cc2cc(OC)ccc2O1 (stereo unspecified)	3%	-15%
CN1CCN(c2ncc3nc(-c4cccs4)c(=O)n(Cc4ccc(F)cc4)c3n2)CC1	13%	2%
O=S1(=O)CCO[C@H]2Cc3ccccc3[C@H]2N1Cc1cccc(C(F)(F)F)c1	-84%	28µM*
NCCC[C@H](N)CC(=O)N[C@H]1CNC(=O)[C@H]([C@H]2C[C@H](O)N=C(N)N2)NC(=O)C(=CNC(N)=O)NC(=O)[C@H](CO)NC(=O)[C@H](CO)NC1=O	3%	-3%[29.6 µM]
CCCCCCCCCCCCCCCC[n+]1ccc(C)c2ccccc21	-84%	-48%
COC(=O)C[C@](O)(CCCC(C)(C)O)C(=O)O[C@@H]1C(OC)=CC23CCCN2CCc2cc4c(cc2[C@H]13)OCO4 (stereo partly specified)	-18%	33%
C=C1CC[C@H](O)CC1=C/C=C1\CCC[C@]2(C)[C@@H]([C@H](C)CC[C@@H](O)C(C)(C)O)CC[C@@H]12	-7%	-27%
COc1cccc(C2(CC(=O)N3CCN(c4nonc4C)CC3)CC(=O)N(C3CCCC3)C2=O)c1 (stereo unspecified)	0%	1%
O=c1c(O)c(-c2ccccc2)oc2ccc3occc3c12	?	7.1µM*
CCCOC(=O)c1cc(O)c(O)c(O)c1	9%	21%
SMILES	EPAC1 agonist	EPAC2 ant val
O=c1c(-c2cccs2)nc2cnc(N3CCNCC3)nc2n1Cc1cccs1	?	56µM*
O=C1CC(c2ccc(O)cc2)Oc2ccccc21 (stereo unspecified)	-12%	?
N[C@H](C(=O)O)[C@@H]1CC(Cl)=NO1	?	33%
COc1cccc2ccc(CN3CCC4(CC3)c3ccccc3[C@@H](NC(=O)c3ccccc3)[C@@H]4O)nc12	-1%	20%
COC(=O)/C=C/C(C)=C/C=C/C(C)=C/C=C/C=C(C)/C=C/C=C(C)/C=C/C(=O)O	-32%	7%
Cc1cccc(C)c1NC(=O)C(C)N (stereo unspecified)	89µM*!	-13%
CC(=O)c1ccc2oc3ccccc3c(=O)c2c1	2%	18%
CCCCC[C@H](O)C=C[C@H]1[C@H](O)CC(=O)[C@H]1CCCCCCC(=O)O	-19%	56µM*
CC(C)(C)NC(=O)[C@H]1CN(Cc2cccnc2)CCN1C[C@@H](O)C[C@@H](Cc1ccccc1)C(=O)N[C@H]1c2ccccc2C[C@H]1O	-54%	25µM*
COc1ccc(S(=O)(=O)NCc2nc(N3CCCC3)c3cccc(C)c3n2)cc1OC	6%	-19%
CC(C)=CCC/C(C)=C/CC/C(C)=C/CC/C(C)=C/CC/C(C)=C/CC/C(C)=C/CC/C(C)=C/CC/C(C)=C/CC/C(C)=C/CO	2%	-21%
CC1(COc2ccc(CC3SC(=O)NC3=O)cc2)CCCCC1 (stereo unspecified)	-13%	50µM*!
CN(C)c1ncc2nc(CCc3ccccc3)c(=O)n(Cc3cccs3)c2n1	112µM*	11%
CC(c1ccc(N(C)C)cc1)c1ccnc2ccccc12 (stereo unspecified)	112µM*	-13%
COC(=O)C1=C(C)NC(C)=C(C(=O)O[C@@H]2CCCN(Cc3ccccc3)C2)[C@@H]1c1cccc([N+](=O)[O-])c1	?	-25%
COc1ccc2[nH]cc(CCNc3ccnc(-c4ccc(N(C)C)cc4)n3)c2c1	?	-27%
